Hits are enriched below; roughly 1.6% of the tested compounds scored in any of these assays.
Hsp90 inh = displaces geldanamycin probe from tumor Hsp90; NCI-N417 lysate Hsp90, Cy3B-geldanamycin FP displacement; inhibition, % at 30 µM; P07900; hit rate 0.35% among 64,000;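 active = inhibition above 50%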;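 note: 0% = tracer plus lysate wells and 100% = tracer alone without lysate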
PKA kinase inh = PKA (human) kinase inhibition; inhibition, % at 6 µM; hit rate 0.1% among 65,000; PKA Kemptide phosphorylation, Kinase-Glo ATP luminescence; P17612;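 active = inhibition above the screen-wide mean inhibition plus 3 SD, cut at about 21% in these data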
WNV protease inh = inhibitors of West Nile virus NS2B-NS3 protease; hit rate 0.18% among 65,000; AID 577; z-score (test concentration not listed); WNV NS2B-NS3 protease, fluorogenic substrate Ex360/Em465; hits give low values; in the data active = z-score below about -3
ROCK2 blocker = ROCK2 (human) kinase inhibition. inhibition, % at 6 µM. hit rate 0.35% among 60,000. purified ROCK2, Kinase-Glo ATP depletion luminescence;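 active = inhibition above the screen-wide mean inhibition plus 3 SD, cut at about 18% in these data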;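 note: plate controls were DMSO wells for no effect and Y-27632 control wells after no-enzyme background subtraction for full effect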
SKBR3 24h inh = SK-BR-3 proliferation inhibitors. viability, % at 10 µM. AID 847. hit rate 0.47% among 41,000. SK-BR-3 viability, CellTiter-Glo ATP luminescence, 24 h; hits give low values;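 active = viability at or below the median of all test compounds minus 3 SD, in both replicates if run twice, cut at about 45% in these data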;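 note: 100% = median untreated cell wells and 0% = median positive control drug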
HER2 expr 66K = lowers expression of human Her2 kinase; HER2 level % of control, % at 10 µM; P04626; hit rate 0.69% among 65,000; SKBR-3 HER2 protein level, AlphaScreen, 18-24 h; hits give low values;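 active = HER2 level under 5% of the carrier-only control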;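 note: 100% = DMSO carrier and 0% = 500 nM PU-H71 HSP90 inhibitor; lower value means stronger loss of Her2 protein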
Target sequence (P04626 whole entry, looked up): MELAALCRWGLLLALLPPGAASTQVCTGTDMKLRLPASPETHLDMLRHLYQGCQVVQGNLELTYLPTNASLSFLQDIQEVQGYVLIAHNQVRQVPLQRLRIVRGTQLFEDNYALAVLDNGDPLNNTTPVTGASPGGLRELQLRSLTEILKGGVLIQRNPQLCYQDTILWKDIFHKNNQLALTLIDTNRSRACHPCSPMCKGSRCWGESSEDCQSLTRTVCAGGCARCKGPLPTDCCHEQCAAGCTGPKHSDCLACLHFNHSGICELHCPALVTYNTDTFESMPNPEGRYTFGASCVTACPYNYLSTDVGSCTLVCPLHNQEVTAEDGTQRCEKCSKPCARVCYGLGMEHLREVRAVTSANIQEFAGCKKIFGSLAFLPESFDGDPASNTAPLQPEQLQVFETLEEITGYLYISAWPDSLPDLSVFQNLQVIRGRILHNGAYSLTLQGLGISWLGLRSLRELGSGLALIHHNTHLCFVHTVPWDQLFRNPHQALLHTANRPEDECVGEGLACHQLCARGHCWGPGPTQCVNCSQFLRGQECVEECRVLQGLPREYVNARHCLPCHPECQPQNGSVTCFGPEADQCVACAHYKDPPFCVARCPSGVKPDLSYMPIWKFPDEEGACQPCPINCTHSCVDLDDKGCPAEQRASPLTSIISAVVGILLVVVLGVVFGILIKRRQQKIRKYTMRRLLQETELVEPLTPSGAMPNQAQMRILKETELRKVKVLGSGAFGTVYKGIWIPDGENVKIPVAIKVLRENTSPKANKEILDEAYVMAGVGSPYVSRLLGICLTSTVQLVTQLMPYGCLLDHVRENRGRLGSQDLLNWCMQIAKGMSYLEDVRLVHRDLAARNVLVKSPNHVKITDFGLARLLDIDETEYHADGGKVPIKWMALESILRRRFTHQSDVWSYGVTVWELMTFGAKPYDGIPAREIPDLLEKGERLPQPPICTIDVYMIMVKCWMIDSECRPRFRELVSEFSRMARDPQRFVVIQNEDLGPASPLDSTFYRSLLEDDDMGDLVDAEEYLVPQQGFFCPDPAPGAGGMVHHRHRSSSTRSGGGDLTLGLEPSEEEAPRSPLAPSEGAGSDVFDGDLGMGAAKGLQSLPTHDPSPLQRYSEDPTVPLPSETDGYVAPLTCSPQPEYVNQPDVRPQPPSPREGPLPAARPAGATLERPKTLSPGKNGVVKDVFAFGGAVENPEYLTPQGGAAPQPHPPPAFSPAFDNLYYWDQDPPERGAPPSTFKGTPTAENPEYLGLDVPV
Active calls of the source: *; . = no result shown.

SMILES	Hsp90 inh	PKA kinase inh	WNV protease inh	ROCK2 blocker	SKBR3 24h inh	HER2 expr 66K
Cc1cc2ccccc2c(=O)n1CC(=O)Nc1ccc2c(c1)OCO2	2	22*	-0.72	13	106	82
CCOc1ccc(-c2nnn(CC(=O)c3cc(OC)ccc3OC)n2)cc1	1	-2	-0.17	-4	91	-14*
COc1ccc([C@@H]2[C@H]3CN(C(C)=O)CC=C3C(C#N)=C(N)C2(C#N)C#N)c2ccccc12	-10	4	-1.3	6	81	-0.8*
Nc1nc2c(nc(Br)n2C2OC3COP(=O)(O)O[C@@H]3C2O)c(=O)[nH]1 (stereo partly specified)	-1	.	.	.	.	.
O=C(C1CCN(S(=O)(=O)N2CCOCC2)CC1)N1CCN(c2ccccc2)CC1	-1	1	-1.1	3	.	102
CCCCCNC(=O)C(C#N)c1nc2ccccc2nc1N1CCCC1 (stereo unspecified)	-1	3	0.24	6	74	-23*
N#C/C(=C\c1ccc(O)c(O)c1)C(=O)NCCCc1ccccc1	68*	-1	-0.34	-3	87	83
CC(C)n1c(SCc2ccc(Cl)cc2)nc2c1c(=O)[nH]c(=O)n2C	-1	0	-1.4	11	76	-55*
CC1=C2C(CCS2(=O)=O)CC2(C1)C(=O)OC(C)(C)OC2=O (stereo unspecified)	-2	11	-0.7	4	94	112
Cc1nnc(SCC(=O)c2c(N)n(C)c(=O)n(C)c2=O)[nH]c1=O	-6	8	-1	2	.	105
CS(=O)(=O)c1sc2nc(-c3cccs3)cc(-c3ccccc3)c2c1N	-4	7	-0.75	1	77	92
Cc1ccc(C)c(N2CCN(C(=O)CN(C)S(=O)(=O)c3cnc[nH]3)CC2)c1	-2	-4	0.28	-2	.	112
O=C(CSc1n[nH]c(-c2ccccc2)n1)c1ccc(O)c(O)c1	76*	-2	0.15	-1	93	98
COc1ccc(OC)c(NS(=O)(=O)c2cccs2)c1	6	-1	-6*	-3	69	96
Cc1ccc(NC(=O)CSc2nnc(Cn3c(=O)sc4ccccc43)n2C)cc1Cl	0	-8	-0.51	-4	.	65
COc1cc(NCCCC(C)N)c2ncccc2c1 (stereo unspecified)	97*	-15	0.09	-9	23*	66
COc1ccc(NC(=O)C2C(=O)N(C)C3(C)CC2c2ccccc2O3)cc1 (stereo unspecified)	-2	0	-0.98	-1	96	109
CCOc1cccc(OCCCNCCCOC)c1	-1	9	-0.75	5	.	91
Cc1n[nH]c(C)c1S(=O)(=O)Nc1ccc2c(c1)OCCO2	18	10	-0.53	4	95	86
Cn1c(=O)[nH]c(=O)c2c1ncn2CCCc1ccccc1	0	-2	0.64	1	.	130
COc1cc(NS(=O)(=O)c2ccc(C)cc2)c2ncccc2c1	3	11	2.7	10	77	-5.2*
CCCCn1nnnc1NCc1cccc(OC)c1OC	-5	12	1.1	-6	92	82
O=C(Nc1ccc(S(=O)(=O)Nc2cnc3ccccc3n2)cc1)c1ccc(Br)o1	-6	4	0.68	6	80	97
COc1cc(NC(=O)c2ccco2)c(OC)cc1NC(=O)CSc1ncc(-c2ccc(F)cc2)[nH]1	-3	1	-0.43	6	77	83
CNC(=O)[C@H]1O[C@@H](n2cnc3c(NCc4ccc(N)cc4)ncnc32)C(O)[C@H]1O (stereo partly specified)	0	.	.	.	.	.
SMILES	Hsp90 inh	PKA kinase inh	WNV protease inh	ROCK2 blocker	SKBR3 24h inh	HER2 expr 66K
O=C(Nc1ccncc1)C1CCCN(S(=O)(=O)c2cccc3cccnc23)C1 (stereo unspecified)	0	11	-0.79	75*	.	77
O=C(CC(SCCO)c1ccc(F)cc1)c1ccco1 (stereo unspecified)	3	7	0.47	2	100	20
Cc1ccc(Cl)cc1NC(=O)c1ocnc1C	-9	4	-3.4*	.	.	125
CCCCCCCCCCCCCCCCOCC(COCC(F)(F)F)OP(=O)(O)OCO (stereo unspecified)	-3	.	.	.	.	.
COc1ccc(-c2nc3n(n2)C(c2ccccc2Cl)C(C(N)=O)=C(C)N3)cc1 (stereo unspecified)	-1	10	0.66	8	.	116
Cc1cc(-c2nnco2)c(C)n1-c1ccc(F)cc1	.	6	-0.81	.	84	4.7*
N#C/C(=C\c1ccc(O)c(O)c1)S(=O)(=O)c1ccccc1	42	9	-0.91	9	72	171
CCc1cccc2c(C#N)cn(CC(=O)NCc3ccco3)c12	-6	6	-3.9*	5	105	122
Cc1nc(-c2c(-c3ccc(O)cc3O)noc2C(F)(F)F)cs1	74*	2	-1.2	-3	75	55
N#CCCS(=O)(=O)c1nnnn1-c1ccccc1	0	3	-0.47	2	209	-1.1*
COc1cccc(-c2nnc3n2N=C(C(C)(C)C)CS3)c1	.	-3	-0.99	.	87	.
CC(=O)N1CCc2cc(Br)cc(S(=O)(=O)N3CCCCCC3)c21	-5	2	1.1	-2	41*	106
CCOC(=O)N1CCN(c2c(-c3ccc(C)cc3)c(=O)c2=O)CC1	1	12	1.4	0	.	140
CCOC(=O)C(NC(C)=O)(N1CCc2ccccc2C1)C(F)(F)F (stereo unspecified)	0	-3	-0.75	-2	87	-18*
CCOc1ccc(NC(=O)CSC(N)=O)cc1	2	5	-0.45	14	.	108
CN1C(=O)C(C(=O)NC(C)(C)C)C2c3ccccc3OC13CCCCC23 (stereo unspecified)	-3	-4	-1.1	-1	98	-30*
O=C(CCN1CCCCC1)Nn1c(=S)[nH]c2ccccc2c1=O	1	2	0.79	-7	.	122
CSc1nsc(SC)c1C(=O)N1CCN(S(=O)(=O)c2ccc(C)cc2)C1C (stereo unspecified)	4	-5	0.06	-2	44*	35
O=C1/C(=N/n2cnnc2)c2ccccc2N1Cc1ccccc1	-9	6	0.51	4	90	-16*
Cn1cnnc1SCC(=O)c1ccc2c(c1)CCCC2	54*	5	-0.84	4	107	93
O=C(c1cccs1)c1ccc(-c2cccs2)s1	-6	-2	-1.2	2	130	-2.5*
CCN(CCNC(=O)C1CCN(Cc2nc(-c3ccc(Cl)cc3)oc2C)CC1)c1ccccc1	-5	-2	-0.29	-1	.	-17*
COc1ccc(CCNC(=O)C2CCN(Cc3nc(-c4ccccc4C)oc3C)CC2)cc1OC	-4	8	2	-3	.	80
O=C(NCc1ccco1)c1cc2sccc2n1Cc1ccccc1	-5	5	0.59	4	154	70
COc1cc2[nH]c(=O)n(CCC(=O)N3CCN(c4cc(Cl)ccc4C)CC3)c(=O)c2cc1OC	.	2	.	.	8.5*	-23*

Screening results: PubChem BioAssay, several laboratories
